# PubChem BioAssay
# “And” between values parts separate entries of the source, which are not always exact repeats. Identical values can stand only once. The source made the active and inactive calls.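 The calls were made as follows, unless noted: active = inhibition at or above 50% relative to wild type and mutant plate controls; inactive = inhibition below 50%.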
# Experiments:
# [1] = inhibitors of mutant huntingtin aggregation, primary screen, imaging, exon1htt(103Q)mCFP cells, high-content imaging (AID 483;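 active = visual image review flags a hit and inhibition of aggregation exceeds 20%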;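 also: compound exposure lasted 3 days before fixation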;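 as to nuclei count: percent of the per-plate median nuclei count of sample wells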); conditions: exon1htt(103Q)mCFP cell line, aggregate imaging, at 2 µM; inhibition of aggregation: stronger effect = higher value; nuclei count: measured here: cell count, toxicity
# [2] = inhibitors of E-selectin induction by TNFa, primary screen, imaging, HUVEC, immunofluorescence, MLSMR starter and 10KST1 sets (AID 487;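 active = visually confirmed hit in the image check and inhibition above 20%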;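 as to inhibition: signal is fraction of cell area covered by stained E-selectin grains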;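 as to nuclei count: 100% = median nuclei count of all wells on the same plate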); conditions: HUVEC TNFalpha-induced E-selectin immunofluorescence imaging, at 2 µM; inhibition: stronger effect = higher value; nuclei count: measured here: cell number, toxicity
# [3] = DUSP6 inhibitors restoring Erk phosphorylation by chemical complementation, primary imaging in DUSP6-transfected HeLa (AID 609;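 active = compounds giving at least 50% inhibition in the cell-based MKP-3 phosphatase rescue imaging test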;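 as to inhibition: phospho-Erk level distribution per well compared with pooled transfected vehicle control wells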); conditions: HeLa MKP-3 transfected, phospho-Erk imaging KS statistic, at 10 µM, cells stimulated with TPA for 15 min
# [4] = target: Dual specificity protein phosphatase 6 (Homo sapiens) (UniProt Q16828); assay: as above; conditions: HeLa MKP-3 transfected, phospho-Erk imaging KS statistic; at 10 µM; stronger effect = higher value; cells stimulated with TPA for 15 min
# Dual specificity protein phosphatase 6 (Homo sapiens), sequence (Q16828 whole entry, looked up): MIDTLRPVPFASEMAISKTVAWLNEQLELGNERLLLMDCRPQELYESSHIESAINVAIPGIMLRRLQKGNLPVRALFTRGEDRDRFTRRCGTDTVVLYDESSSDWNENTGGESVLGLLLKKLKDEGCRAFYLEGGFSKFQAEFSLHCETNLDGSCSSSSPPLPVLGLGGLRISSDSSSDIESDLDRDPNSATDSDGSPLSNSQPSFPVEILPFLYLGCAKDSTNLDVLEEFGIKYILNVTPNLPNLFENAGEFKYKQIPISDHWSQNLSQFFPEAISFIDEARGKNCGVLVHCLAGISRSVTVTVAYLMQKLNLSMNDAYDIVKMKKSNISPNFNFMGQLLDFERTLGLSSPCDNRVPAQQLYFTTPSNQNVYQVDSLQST
# [5] = target: Voltage-gated potassium channel subunit beta-2 (Rattus norvegicus) (UniProt P62483); assay: KvBeta enzyme negative modulators, primary screen, biochemical, NADPH fluorescence (AID 622;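 active = fluorescence slope higher than the sample average by over 3 SD, cut at about -0.22 in these data, passing the limit was not always enough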;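 also: slope of raw intensity against log time taken from 70 to 1610 s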); conditions: recombinant KvBeta, 4-cyanobenzaldehyde reduction, at 10 µM, stronger effect = higher value
# Voltage-gated potassium channel subunit beta-2 (Rattus norvegicus), sequence (P62483 whole entry, looked up): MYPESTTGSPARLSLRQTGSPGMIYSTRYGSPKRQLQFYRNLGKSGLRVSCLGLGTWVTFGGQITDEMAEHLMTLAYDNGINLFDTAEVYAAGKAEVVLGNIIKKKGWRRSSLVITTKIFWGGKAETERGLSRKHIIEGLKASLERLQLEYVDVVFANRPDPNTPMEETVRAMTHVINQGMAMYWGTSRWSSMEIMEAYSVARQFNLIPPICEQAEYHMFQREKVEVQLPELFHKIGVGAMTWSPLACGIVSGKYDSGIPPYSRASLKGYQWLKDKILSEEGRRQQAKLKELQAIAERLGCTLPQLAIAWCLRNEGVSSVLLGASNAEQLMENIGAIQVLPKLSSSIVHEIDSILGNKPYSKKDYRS
# [6] = target: Voltage-gated potassium channel subunit beta-2 (Rattus norvegicus) (UniProt P62483); assay: KvBeta positive modulators, primary screen, biochemical, NADPH fluorescence (AID 623;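 active = NADPH fluorescence slope more negative than the mean of all samples by about 3 SD, 99.7% confidence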;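 also: fluorescence intensity change per second fitted from 20 to 320 s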); conditions: Recombinant KvBeta, NADPH fluorescence decrease slope, 10 min; at 10 µM; stronger effect = lower value
# [7] = target: Alpha-2C adrenergic receptor (Homo sapiens) (UniProt P18825); assay: modulators of alpha2C/GIRK thallium flux, primary screen, cell-based, HEK293 alpha2C/GIRK1/2 (AID 624;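 active = fluorescence slope after compound addition differing from the mean of all screened samples at 99.7% confidence, in either direction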;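 also: slope of fluorescence ratio to pre-addition baseline per second over 15 to 24 s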); conditions: thallium flux BTC fluorescence, at 10 µM, actives lie on both sides
# Alpha-2C adrenergic receptor (Homo sapiens), sequence (P18825 whole entry, looked up): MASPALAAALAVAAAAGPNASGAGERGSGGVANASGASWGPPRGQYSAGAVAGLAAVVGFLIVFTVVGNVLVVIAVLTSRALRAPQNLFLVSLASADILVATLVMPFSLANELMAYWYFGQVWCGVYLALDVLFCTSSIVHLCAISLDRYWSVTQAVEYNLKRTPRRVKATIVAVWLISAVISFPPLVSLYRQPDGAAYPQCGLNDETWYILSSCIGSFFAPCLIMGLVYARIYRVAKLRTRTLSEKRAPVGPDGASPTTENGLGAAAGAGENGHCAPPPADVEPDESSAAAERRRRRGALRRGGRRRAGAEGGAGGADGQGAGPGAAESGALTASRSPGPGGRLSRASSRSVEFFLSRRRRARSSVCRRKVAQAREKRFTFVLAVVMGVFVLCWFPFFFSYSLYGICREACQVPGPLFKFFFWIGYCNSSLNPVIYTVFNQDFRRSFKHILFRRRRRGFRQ
# [8] = inhibitors of larval lipid processing in zebrafish, primary screen, whole organism, PED6 fluorescence, gall bladder and intestine (AID 686;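 active = a full or partial loss of lipid-probe fluorescence in the fish gall bladder, intestine or both, judged by eye; inactive = no fluorescence loss, or compound toxic to the fish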;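 also: larvae 5 to 7 days old with five fish per well; signal comes from phospholipase A2 cleavage of quenched PED6 carried via bile; overnight exposure to compound and PED6 before scoring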); conditions: Zebrafish larvae PED6 lipid processing, fluorescence scoring; screened at 20 µM (by protocol)
# [9] = inhibitors of Chlamydomonas gravitaxis, primary screen, whole organism, Chlamydomonas reinhardtii, WT vs cilia-less mutant, absorbance, 96-well (AID 463189); conditions: OD600 absorbance, 2 days, at 10 µM, stronger effect = higher value;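 also: 0% = wild type cc124 cells in DMSO and 100% = ciliumless bld1 mutant cells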
# [10] = inhibitors of Sendai virus-induced IRF3 signaling, primary screen, TLR/RLR signaling modifier project, cell-based, Sendai virus stimulus, luciferase, 10K MLSCN set (AID 602276;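 active = inhibition at or above 50% at 10 µM; inactive = inhibition below 50%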;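 also: firefly luciferase from ISG56 promoter only with Renilla not read in this screen; 0% = Sendai virus plus DMSO and 100% = medium plus DMSO without virus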); conditions: HEK293 RL24 IRF3 luciferase reporter, at 10 µM, stronger effect = higher value
# [11] = inhibitors of poly I:C-induced TLR3 signaling, primary screen, cell-based, poly I:C stimulus, luciferase, 10K MLSCN set (AID 602277;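 active = inhibition of the reporter signal at or above 50%; inactive = inhibition below 50%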); conditions: HEK293-TLR3 RL24 IRF3 luciferase reporter, at 10 µM, stronger effect = higher value
# [12] = measured here: cell density z-score
# [13] = measured here: nuclear c-Myc green intensity z-score
# [14] = measured here: nuclear pErk red intensity z-score, stronger effect = higher value
Compound,inhibition of aggregation [1],nuclei count [1] [%],inhibition [2],nuclei count [2] [%],"z-score [3, 12]","z-score [3, 13]","z-score [3, 14]",inhibition [4],fluorescence slope [5],NADPH fluorescence slope [6],slope [7],outcome [8],inhibition [9],inhibition [10],inhibition [11]
NS(=O)(=O)c1cc2c(cc1C(F)(F)F)NCNS2(=O)=O,0% (inactive),106,-96.4% (inactive),114,-1.02,0.57,-0.708,3.45% (inactive),-0.444 (inactive),-4.4e-05 (inactive),0.00463 (inactive),inactive,-11.3% (inactive),5.25% (inactive),24.3% (inactive)
C1COC(NC(C2CC2)C2CC2)=N1,19% (inactive),109,-91.3% (inactive),116,-0.996,0.285,-0.338,25.7% (inactive),-0.468 (inactive),-4.8e-05 (inactive),0.00489 (inactive),–,2.12% (inactive) and 18.6% (inactive),-6% (inactive),20.5% (inactive)
O=c1c(O)c(-c2ccc(O)cc2O)oc2cc(O)cc(O)c12,2.1% (inactive),102,3% (inactive),114,-0.466,0.679,0.0465,-0.493% (inactive),-0.439 (inactive),-0.000116 (inactive),0.00575 (inactive),inactive,8.46% (inactive) and 17% (inactive),11.8% (inactive),29.6% (inactive)
Cc1cc(C(C)(C)C)cc(C)c1CC1=NCCN1,8.7% (inactive),94.6,-76.9% (inactive),129,0.444,-0.489,-0.727,5.79% (inactive),-0.464 (inactive),-7.1e-05 (inactive),0.00474 (inactive),inactive,-10% (inactive) and -5.2% (inactive),2.07% (inactive),45.9% (inactive)
CC(=O)Oc1ccc(C(c2ccc(OC(C)=O)cc2)c2ccccn2)cc1,-12.4% (inactive),99.8,-68.3% (inactive),100,-0.73,0.784,0.224,5.79% (inactive),-0.45 (inactive),-2.1e-05 (inactive),0.00425 (inactive),inactive,19.6% (inactive),12.5% (inactive),40.9% (inactive)
CCCOc1ccc2nc(NC(=O)OC)[nH]c2c1,-14.5% (inactive),98.6,-34% (inactive),126,0.515,0.392,-0.582,1.48% (inactive),-0.47 (inactive),-3.6e-05 (inactive),0.00449 (inactive),inactive,-11.7% (inactive),25.2% (inactive),74.2% (active)
C[N+](C)(C)CCCCCCCCCC[N+](C)(C)C,-3.9% (inactive),89.1,-38.7% (inactive),126,-0.332,-0.124,-0.205,7.39% (inactive),-0.47 (inactive),-5.9e-05 (inactive),0.00465 (inactive),inactive,0.674% (inactive) and 0.681% (inactive),-7.67% (inactive),7.68% (inactive)
OCCOCCN1CCN(C(c2ccccc2)c2ccc(Cl)cc2)CC1 (centres undefined),2.8% (inactive),101,-65.7% (inactive),139,-1.36,1.18,1.19,-0.828% (inactive),-0.46 (inactive),2.2e-05 (inactive),0.00446 (inactive),inactive,-13.4% (inactive),14.5% (inactive),34.4% (inactive)
